# Screening data from PubChem.
# E coli growth-1: E. coli V3065 growth inhibition, primary screen, counter-screen for AddAB inhibitor project, absorbance, OD600; inhibition, % at 11.9 µM; AID 449728, 2010; 18 h; actives 0.27% (n = 330,000);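 active means inhibition above the campaign's mean inhibition across all tested compounds plus 3 SD, cut at about 9.9% in these data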;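 further: uninfected addAB+ strain grown without phage in ampicillin broth; 0% = DMSO wells and 100% = ciprofloxacin 0.95 µg/ml wells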
# Tat transport: E. coli Tat export inhibitors, primary screen, MC4100, TorA-mCherry reporter, fluorescence, single point | inhibition, % at 10 µM | actives 0.036% (n = 340,000) | AID 488895, 2010;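 active means mean replicate inhibition at least 50% and at least half of replicates individually reaching 50%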;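 further: exported cargo escapes ClpAP degradation while cytoplasmic cargo is degraded and loses fluorescence; 0% = median of neutral control wells and 100% = median of NaSCN control wells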
# PfHsp90 set2: growth inhibition of PfHsp90-expressing yeast, primary screen, antimalarial PfHsp90 inhibitor project, S. cerevisiae, BacTiter-Glo luminescence, single point, set 2 | BacTiter-Glo ATP, 48 h; yeast lacking PDR1 and PDR3 efflux regulators | inhibition, % at 9.4 µM | actives 0.32% (n = 310,000);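 active means every replicate shows inhibition above about 80%, whatever the replicate mean, limit read from the data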;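 further: 0% = DMSO neutral controls and 100% = 20 µM radicicol positive controls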
# AddAB inh: growth inhibition of E. coli expressing H. pylori AddAB, primary screen, AddAB inhibitor project, absorbance; actives 0.29% (n = 330,000); AID 435030, 2010; inhibition, % at 11.9 µM; in the data active means inhibition above about 12%;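 further: 0% = vehicle wells of infected cells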
# phage Ecoli inh: growth loss of phage-infected E. coli, primary screen, RecBCD inhibitor project, absorbance, with phage, HTS; AID 651602, 2012; actives 0.26% (n = 360,000); inhibition, % at 11.9 µM; in the data active means inhibition above about 11%
# E coli growth-2: E. coli growth inhibition, primary screen, OD600; OD600 absorbance (test concentration not listed); Escherichia coli growth, 23 h; active compounds read low; actives 0.21% (n = 330,000); AID 1053175, 2014;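 active means OD600 absorbance below the run mean of sample wells minus 3.6 SD, in any replicate, cut at about 0.56 in these data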
# AddAB conf: growth loss of phage-infected E. coli expressing H. pylori AddAB, confirmation, AddAB inhibitor project, absorbance, E. coli V3065, T4 phage, triplicate; actives 64% (n = 880); OD; T4 phage with gene 2 nonsense mutations; shares compounds with AddAB inh; inhibition, % at 11.9 µM;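 active means mean inhibition above a set limit taken from the earlier primary screen, cut at about 13% in these data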;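 further: higher means less bacterial growth since AddAB block lets phage replicate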
# RecBCD counter: growth loss of RecBCD+ E. coli with mutant T4 phage, counter-screen for AddAB inhibitor project, absorbance, V66 E. coli; shares compounds with AddAB inh; OD growth; inhibition, % at 11.9 µM; actives 73% (n = 880); AID 488955, 2010;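 active means mean inhibition above the mean of solvent-only control wells plus 3 SD, cut at about 4% in these data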;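 further: optical density read after an 18 h incubation at 37 °C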
# Bact viability: bacterial viability inhibition counter-screen, confirmation, counter-screen for AddAB inhibitor project, absorbance. inhibition, % at 11.9 µM. actives 35% (n = 880). AID 488956, 2010. shares compounds with AddAB inh. absorbance (AddAB counterscreen); in the data active means inhibition above about 25%
# RecBCD conf: growth loss of phage-infected RecBCD+ E. coli, confirmation, RecBCD inhibitor project, absorbance, E. coli V66, T4 gene 2 phage. shares compounds with phage Ecoli inh. E. coli V66 + T4 2- phage, growth OD. inhibition, % at 11.9 µM. actives 45% (n = 890);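 active means mean inhibition over triplicates exceeding the hit threshold derived in the original primary screen, cut at about 11% in these data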
# Ecoli viability: E. coli viability inhibition, counter-screen for RecBCD inhibitor project, absorbance, high throughput | shares compounds with phage Ecoli inh | absorbance (OD) growth | inhibition, % at 11.9 µM | actives 29% (n = 890); in the data active means inhibition above about 20%;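 further: E. coli strain V66 grown with compound alone and no phage infection; 0% = bacteria with DMSO vehicle only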
# AddAB counter: growth loss of phage-infected AddAB-carrying E. coli, confirmation, counter-screen for RecBCD inhibitor project, absorbance, E. coli V3065, T4 phage. E. coli expressing H. pylori AddAB + T4 phage, OD growth; gene 2 mutant T4, recBCD-deleted host. AID 651984, 2013. actives 45% (n = 890). inhibition, % at 11.9 µM. shares compounds with phage Ecoli inh;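 active means mean inhibition above the solvent-only control wells' mean plus 3 SD, cut at about 22% in these data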;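 further: higher means less bacterial growth from phage killing when AddAB is blocked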
# Numbers without * were called inactive; x = no result given. Shown are actives, neighbours in structure and some others; about 0.69% of the full set was active somewhere.
SMILES,E coli growth-1,Tat transport,PfHsp90 set2,AddAB inh,phage Ecoli inh,E coli growth-2,AddAB conf,RecBCD counter,Bact viability,RecBCD conf,Ecoli viability,AddAB counter
O=C1c2ccccc2C(=O)c2[nH]c(=O)[nH]c21,10*,-22,-8,15*,16*,0.41*,17*,17*,-7,15*,14,29*
Cc1cc(NS(=O)(=O)c2ccc(N)cc2)no1,10*,x,2,12*,16*,x,18*,9.4*,24,8,3,27*
Cc1cc(C)cc(N=C2NC(=O)/C(=C/c3cccs3)S2)c1,-4,6,-2,0,3,0.69,x,x,x,x,x,x
COc1ccc(NC(=O)c2ccc(Br)o2)cc1,2,-18,x,5,4,0.66,x,x,x,x,x,x
Nc1nc(N)c2cc(Sc3ccc4ccccc4c3)ccc2n1,102*,x,x,98*,63*,0.079*,98*,72*,94*,70*,65*,95*
CCn1cc(C(=O)O)c(=O)c2cc(F)c(N3CCN(S(=O)(=O)c4ccc(NC(C)=O)cc4)CC3)cc21,100*,8,-20,99*,96*,0.06*,101*,97*,101*,72*,101*,104*
C/C(=N\OCc1nc2ccccc2c(=O)n1/N=C/c1cc(C)cc([N+](=O)[O-])c1O)c1ccccc1,9,-1,14,8,9,x,x,x,x,x,x,x
O=C(Cn1cnc2ccccc21)Nc1ccc2c(c1)OCCCO2,13*,-7,-35,17*,16*,0.61,23*,16*,20,12*,13,18
CCC(=O)NC(c1cccs1)c1cc(Cl)c2cccnc2c1O (configuration not stated),26*,-4,102*,23*,26*,0.71,25*,22*,16,14*,21*,21
O=C(N/N=C/c1ccc([N+](=O)[O-])o1)c1ccncc1,18*,x,x,94*,23*,x,97*,19*,33*,16*,19,64*
C=CCNC(=O)c1cn(CC)c2cc(N3CCN(C(=O)c4ccco4)CC3)c(F)cc2c1=O,99*,14,2,99*,25*,0.057*,99*,19*,101*,12*,15,100*
COc1ccc(C2C=CCN(S(=O)(=O)c3ccc(-c4ccccc4)cc3)CC(=O)N2Cc2ccc(F)cc2)cc1 (configuration not stated),x,x,x,x,x,0.7,x,x,x,x,x,x
O=C(NC(=Cc1cccnc1)C(=O)N1CCOCC1)c1ccccc1,x,x,x,x,x,0.7,x,x,x,x,x,x
Cc1onc(-c2ccccc2)c1-c1csc(NN=Cc2ccccc2)n1,x,x,x,x,x,0.68,x,x,x,x,x,x
NCCCCC1CNC(=O)C(=O)N1CCCCC1CCCCC1 (configuration not stated),x,x,x,x,x,0.71,x,x,x,x,x,x
CC(C)Oc1ccc(Cc2cnc(N)nc2N)cc1,9,5,-25,12*,12*,0.046*,53*,14*,12,11*,7,12
Oc1ccc(Cl)cc1Cc1cc(Cl)ccc1O,12*,0,107*,13*,13*,0.13*,6,14*,3,9,11,7
CCn1cc(C(=O)O)c(=O)c2cc(F)c(N3CCN(C(=S)NC(=O)c4cccc(C)c4)CC3)cc21,98*,28,15,97*,93*,0.071*,100*,100*,99*,103*,103*,104*
CN1CCN(C(c2ccc(Cl)cc2)c2cc(Cl)c3cccnc3c2O)CC1 (configuration not stated),19*,-8,106*,13*,16*,x,4,9.9*,3,2,1,3
O=C1Nc2ccccc2C1(O)CC(=NO)c1ccccc1 (configuration not stated),x,x,x,x,x,0.69,x,x,x,x,x,x
O=C(CCN1CCOCC1)c1ccccc1,-2,-30,11,6,2,0.62,x,x,x,x,x,x
Oc1c(Cl)c(Cl)c2ncccc2c1Cl,x,0,-8,x,4,0.68,x,x,x,x,x,x
CCN(CC)c1ccc(/C=N/NC(=S)NCc2ccccc2)c(O)c1,15*,1,1,12*,14*,x,9,14*,16,9,9,20
O=C1c2ccccc2C2=Nc3ccccc3SC(c3ccc(Cl)cc3)C12 (configuration not stated),36*,-57,22,25*,22*,0.66,39*,30*,52*,18*,16,42*
O=C(NNC(=O)c1ccccc1O)c1ccc(Cl)c(S(=O)(=O)N2CCc3ccccc32)c1,14*,-4,-22,19*,16*,0.67,1,8.3*,0,4,7,9
CCOc1ccc(CNc2ccc3c(c2)nc(C)n3C)cc1,-1,7,28,2,2,0.69,x,x,x,x,x,x
Cc1c(-n2cc(C(=O)O)c(=O)c3cc(F)c(N4CCCC4)c(F)c32)c(=O)n(-c2ccccc2)n1C,2,-15,-11,1,3,0.69,x,x,x,x,x,x
CCCC(=O)NC(c1ccco1)c1cc([N+](=O)[O-])c2cccnc2c1O (configuration not stated),-3,-11,-76,3,4,0.62,x,x,x,x,x,x
CCn1c(SCC(=O)NN=Cc2c[nH]c3ccccc23)nnc1-c1ccc(C(C)(C)C)cc1,x,x,x,x,x,0.72,x,x,x,x,x,x
